SMILES strings stand for the structures. Results filed as inconclusive are left out. The source made the active and inactive calls. Calls follow the shape of the dose curve; as a rule, active = well fitted inhibition curve with a large enough effect; inconclusive = small, poorly fitted or top-dose-only effect; inactive = flat fitted curve, though single readings scatter.
% is scaled to controls: 0 for no effect and ±100 for the full control effect.

The test system of this experiment is KB-3-1. Nature of the experiment: Cytotoxic Profiling of Annotated Libraries Using Quantitative High-Throughput Screening (AID 1296008). Also: nearly all actives have a fitted effect of over 60% in size. The conditions noted are these: Five cell lines viability, CellTiter-Glo ATP luminescence, 48-72 h; max response: hits give low values. An excerpt:
Cell-based phenotypic screening is a commonly used approach to discover biological pathways, novel drug targets, chemical probes and high-quality hit-to-lead molecules. Many hits identified from high-throughput screening campaign are ruled out through a series of follow-up potency, selectivity/specificity, and cytotoxicity assays. Prioritization of molecules with little or no cytotoxicity for a more in-depth downstream evaluation influence the future direction of projects, so cytotoxicity profiling of the screening libraries at early stage is essential for increasing the likelihood of candidate success. […] For the annotated library, we also examined the primary targets and mechanistic pathways regularly associated with cell death. To our knowledge, this is the first study to use high-throughput screening to profile large libraries for cytotoxicity assessment in both normal and cancer cell lines. In summary, the results generated here constitutes a valuable resource for the scientific community and provides insight on identifying cytotoxic compounds with particular mechanisms of action, and prioritizing compounds with suitable cytotoxicity profile for further evaluation.
A pintool (Kalypsys) was used to transfer 23 nL of compound solution to the 1536-well assay plates. After 48 or 72 hr incubation at 37 degree Celsius, 5% CO2 and 95% humidity, 2.5 uL of CellTiter-Glo (Promega) was dispensed into each well using a dispenser (Aspect Automation, St. Paul, MN) with solenoid valves (Lee Valves, Westbrook CT). Plates were left at room temperature for 10 min before imaging the ATP-coupled luminescence using a ViewLux microplate imager (PerkinElmer, Waltham, MA).
A general note: ATP-based viability assays read luminescence as a measure of living cells.
As to `O=C1OC2(c3ccccc31)c1cc(Br)c(O)c(Br)c1Oc1c2cc(Br)c(O)c1Br`, the max response is -24.7% (inactive).

Regarding `OC[C@H]1O[C@@H](Oc2ccc(O)cc2)[C@H](O)[C@@H](O)[C@@H]1O`, the max response is 3.33% (inactive).

Regarding `CC(=C(CCOC(=O)C(C)C)SSC(CCOC(=O)C(C)C)=C(C)N(C=O)Cc1cnc(C)nc1N)N(C=O)Cc1cnc(C)nc1N`, the max response was 1.98% (inactive).

For the molecule `NCc1ccccc1Sc1ccccc1CO`, the max response is 6.51% (inactive).

With `CCOC(=O)c1ccc(N)cc1`, the max response was 1.36% (inactive).

Take `C#C[C@]1(O)CC[C@H]2[C@@H]3CCC4=CC(=O)CC[C@@H]4[C@H]3CC[C@@]21CC`: the max response is -1.4% (inactive).

On to `CCC1NC(=O)c2cc(S(N)(=O)=O)c(Cl)cc2N1` (stereo not given), for which the max response was -10.4% (inactive).

As to `CCNC(=O)/C=C/c1cccc(Br)c1`, the max response was -0.104% (inactive).

As for `CCCCCCCCCCCCCCCC(=O)O`, the max response was 2.75% (inactive).

Regarding `O=C(O)C(Cc1cc(I)c(O)c(I)c1)c1ccccc1` (stereo not given), the max response was -19.5% (inactive).

On to `CCC(Cc1c(I)cc(I)c(N)c1I)C(=O)O` (stereo not given), for which the max response is -8.27% (inactive).

`Oc1ccccc1C=NCc1ccccc1`: the max response was -4.65% (inactive).

Take `CCCCCCCCCCCCCC(=O)OC(C)C`: the max response was -19% (inactive).

`CCCCCCCC/C=C\CCCCCCCCN`: the max response is -6.06% (inactive).

`CC(C)Cn1cnc2c1c(=O)n(C)c(=O)n2C`: the max response was -13.7% (inactive).

`CCN(CC)CCNC(=O)COc1ccc(OC)cc1`: the max response was 7.84% (inactive).

In the case of `Cc1c(-c2ccccc2)oc2c(C(=O)OCCN3CCCCC3)cccc2c1=O`, the max response is -3.83% (inactive).

On to `COC(=O)C(c1ccccc1Cl)N1CCc2sccc2C1` (stereo not given), for which the max response was -8.1% (inactive).

Take `OC[C@H]1O[C@@H]2O[C@H]3[C@H](O)[C@@H](O)[C@@H](O[C@H]4[C@H](O)[C@@H](O)[C@@H](O[C@H]5[C@H](O)[C@@H](O)[C@@H](O[C@H]6[C@H](O)[C@@H](O)[C@@H](O[C@H]7[C@H](O)[C@@H](O)[C@@H](O[C@H]8[C@H](O)[C@@H](O)[C@@H](O[C@H]1[C@H](O)[C@H]2O)O[C@@H]8CO)O[C@@H]7CO)O[C@@H]6CO)O[C@@H]5CO)O[C@@H]4CO)O[C@@H]3CO`: the max response was 3.96% (inactive).

Regarding `COc1ccc(C(=O)c2ccccc2O)c(O)c1`, the max response is -2.05% (inactive).

On to `CC(=O)Nc1ncc([N+](=O)[O-])s1`, for which the max response is 1.85% (inactive).

For `COc1ccc2c(c1)c1c3n2CCN(C)C3=NCC1`, the max response was 0.417% (inactive).

`NS(=O)(=O)c1cc(C(=O)O)cc(N2CCCC2)c1Oc1ccccc1`: the max response was 3.66% (inactive).

As for `O=C(O)CCC(=O)Nc1ccc(S(=O)(=O)Nc2nccs2)cc1`, the max response is 14.8% (inactive).

`O=[N+]([O-])c1ccc(/C=N\O)o1`: the max response was -13.1% (inactive).

With `CCC(CC)(CC(=O)Nc1cccc(/C=C/c2nc(C3CCC3)cs2)c1)C(=O)O`, the max response is -22.9% (inactive).

As for `CCCCC(CC)CN1CN(CC(CC)CCCC)CC(C)(N)C1` (stereo not given), the max response was -12.3% (inactive).

Regarding `COc1cc(C(=O)N2CCCCCCC2)cc(OC)c1OC`, the max response is -4.88% (inactive).

`COc1ccccc1N1CCN(CCCCNC(=O)c2ccc(-c3ccc(C(C)=O)cc3)cc2)CC1`: the max response is -4.38% (inactive).

Regarding `O=C(CN1CCN(Cc2ccc3c(c2)OCO3)CC1)N1c2ccccc2Sc2ccccc21`, the max response is 6.91% (inactive).

As to `O=C(O)C1(C(=O)O)CCC1.[NH2-].[NH2-].[Pt+2]`, the max response was 13% (inactive).

Consider `COc1ccc(CCN(C)CCCN2CCc3cc(OC)c(OC)cc3CC2=O)cc1OC`, for which the max response is -10.8% (inactive).

For `CC1(C)OC[C@@H]2O[C@@]3(C(=O)O)OC(C)(C)O[C@H]3[C@@H]2O1`, the max response is -15.5% (inactive).

For the molecule `O=C1c2cccc3c2[C@H](CCC3)CN1[C@@H]1CN2CCC1CC2`, the max response is -11.9% (inactive).

Take `OCCOCCN1CCN(C2=Nc3ccccc3Sc3ccccc32)CC1`: the max response is -2.1% (inactive).

As to `CC(=O)OCC1=C(C(=O)O)N2C(=O)[C@@H](NC(=O)CSc3ccncc3)[C@H]2SC1`, the max response is 2.34% (inactive).

Turning to `O=C(Nc1ccc([N+](=O)[O-])cc1)Nc1ccc([N+](=O)[O-])cc1`, the max response was -1.19% (inactive).

As for `CC(=O)Nc1ccc(OCC(O)CNC(C)C)cc1` (stereo not given), the max response was -4.81% (inactive).

For `CN1CCN(c2cc3c(cc2F)c(=O)c(C(=O)O)cn3-c2ccc(F)cc2)CC1`, the max response is -5.32% (inactive).

Regarding `O=[N+]([O-])c1cccc(S(=O)(=O)NCCNS(=O)(=O)c2cccc([N+](=O)[O-])c2)c1`, the max response is 2.2% (inactive).

(Values after PubChem BioAssay (NCATS).)
